Five compounds from PubChem BioAssay can be followed below.

Results filed as inconclusive are left out. Active and inactive are the calls of the source.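 How the source made its calls, unless noted: active means inhibition above the screen-wide mean plus 3 SD, about 51%; inactive means the rest.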

A short description of test [1]: yeast TOR pathway RPL19A-GFP modulators, primary screen, cell-based, S. cerevisiae, multiplex flow cytometry (AID 1862; in the data active means percent of DMSO control GFP below about 86%;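 further: lower values mimic rapamycin by blocking the RPL19A rise seen in DMSO cells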). To be noted: S. cerevisiae RPL19A-GFP strain, flow cytometry fluorescence, 3 h; at 10 µM; stronger effect = lower value. (In general: Flow cytometry measures light scatter and fluorescence of single cells or particles in a stream.)
Test [2] can be described thus: modulators of MEP2-GFP levels in yeast, primary screen, S. cerevisiae, multiplex flow cytometry (AID 1867;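 active means GFP response, as percent of the DMSO control, above the screen-wide mean plus 3 SD, about 139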;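 further: median GFP channel fluorescence of barcode-gated MEP2-GFP cells measured by flow cytometry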). To be noted: S. cerevisiae MEP2-GFP strain, 3 h, at 10 µM, stronger effect = higher value, 100% means same as DMSO wells.
Test [3] can be described thus: modulators of CIT2-GFP expression in yeast, primary screen, S. cerevisiae, GFP fusion, multiplex flow cytometry (AID 1870;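 active means percent response above a set limit, the screen-wide mean plus 3 SD, cut at about 130% in these data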;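 further: barcoded CIT2-GFP strain pooled with four other GFP strains with rapamycin as positive control; median GFP fluorescence per well over plate mean of DMSO wells so 100% = DMSO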). Conditions: 3 h, at 10 µM, stronger effect = higher value.
Test [4] in a line: modulators of LAP4-GFP expression in yeast, primary screen, S. cerevisiae, multiplex flow cytometry (AID 1873;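 active means GFP signal, as percent of the solvent control, above the screen mean plus 3 SD, about 149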). To be noted: 3 h, at 10 µM, stronger effect = higher value.
Test [5] is described as follows: modulators of AGP1-GFP expression in yeast TOR pathway, primary screen, cell-based, multiplex flow cytometry, S. cerevisiae (AID 1887;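 active means GFP signal above the screen-wide mean plus 3 SD, that is over about 124.5% of the solvent control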;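 further: AGP1-GFP fusion strain of S. cerevisiae within a five-strain barcoded multiplex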). Conditions: 3 h, at 10 µM, stronger effect = higher value.
The nature of test [6]: inhibitors of CD8+ T cell-vesicle binding, pilot screen, LFA-1/ICAM-1 modulator project, MLPCN validation set, flow cytometry (AID 2523;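 active means response below a set limit, under 55% cells CD8-positive and vesicle-bound, and CD8 cells' 90th-percentile brightness under 279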;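 on vesicle binding response: mean PE anti-B7-1 fluorescence of CD8+ cells relative to row control; 100% = QL9-loaded vesicles with DMSO vehicle in the same plate row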). Conditions: 2C mouse CD8+ T cells, at 7 µM, stronger effect = lower value; double positive events: measured here: CD8+/vesicle+ event percentage.
Test [7] addresses Integrin beta-1 (Homo sapiens) + Integrin alpha-4 (Homo sapiens) (UniProt P13612+P05556). In words: inhibition of HUTS-21 binding to VLA-4, pilot screen, VLA-4 allosteric modulator project, U937 cells, HUTS-21 mAb, flow cytometry, validation set (AID 2674;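 active means inhibition above 50%, about 3 SD of the validation set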;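 further: antibody binding induced by the VLA-4 ligand LDV present at three times its Kd; 0% = LDV ligand with antibody and no compound and 100% = antibody without LDV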). Conditions: HUTS-21 LIBS mAb binding, at 6.7 µM, stronger effect = higher value, binding induced by LDV ligand.
The nature of test [8]: superoxide lowering in aged yeast cells, pilot screen, validation compound set (AID 2706;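 active means superoxide response below 65% of plate, a cut near 3 SD across the whole screen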;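 further: yeast exposed to compound for one week at 30 degrees C before staining; 100% = mean of all compound wells on the same plate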). To be noted: S. cerevisiae aging, superoxide DHE fluorescence; at 10 µM; stronger effect = lower value.
Test [9] has as its target Beta-adrenergic receptor kinase 1 (Homo sapiens) (UniProt P25098). Briefly: GRK2 binders displacing RNA aptamer, biochemical, validation, human GRK2, bead flow cytometry (AID 488806;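 active means aptamer binding inhibition above 30%, about 3 SD of noise from non-fluorescent compounds; inactive means inhibition at or below 30%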). Conditions: bead-bound GRK2, FAM-aptamer displacement, at 10 µM, stronger effect = higher value.
Test [10] has as its target Beta-2 adrenergic receptor (Homo sapiens) (UniProt P07550). In words: beta2AR agonists driving receptor internalization, pilot screen, cell-based, FAP fluorogen, flow cytometry, validation set (AID 504459;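 active means percent response above 42, roughly 3 SD of non-fluorescent test compounds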;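 further: agonist-driven loss of surface beta2AR via internalization measured by FAP dye flow cytometry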). To be noted: Am2.2-beta2AR cells, FAP surface receptor flow cytometry; at 10 µM; stronger effect = higher value.
Test [11] concerns the target AP-2 complex subunit beta (Homo sapiens) (UniProt P63010). In words: inhibitors of arrestin peptide binding to AP2, pilot screen, biochemical, validation set, GST-AP2 beads, flow cytometry (AID 504541;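 active means inhibition above 54%, about 3 SD of non-fluorescent compounds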;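 further: AP2 carries R879A mutation and is captured from E. coli lysate; bead-bound FITC arrestin peptide fluorescence measuring arrestin peptide binding to AP2; 0% = DMSO wells and 100% = excess unlabeled arrestin peptide control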). To be noted: FITC arrestin peptide, at 10 µM, stronger effect = higher value, AP2 beta2 appendage fragment, R879A mutant.
Test [12] is described as follows: yeast V-ATPase proton transport modulators, S. cerevisiae, pHLuorin, HTS validation (AID 504600; in the data active means response above about 15%;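 further: plate controls were DMSO for no effect and reference compound for full effect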). To be noted: S. cerevisiae pHLuorin cytosolic pH, at 10 µM, stronger effect = higher value.
The test system of test [13] is anti-desmoglein-3 scFv antibody binding to human DSG3. In words: inhibitors of anti-DSG3 scFv binding to DSG3, pilot screen, biochemical, validation compound set, bead-based, flow cytometry (AID 588368;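 active means binding below the plate cutoff, the plate median minus 3 SD, with a reading above zero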;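 further: signal is the median channel fluorescence of bead-bound GFP antibody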). Conditions: Protein G beads, DSG3-Fc, scFv-GFP binding, at 10 µM, stronger effect = lower value.
Test [14] is described as follows: inhibitors of fungal efflux pumps CDR1, CDR2, MDR1, pilot screen, validation compound set, multiplex, phenotypic (AID 588506;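 active means efflux inhibition above 0.42, the validation set average plus 4 SD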;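 further: Nile Red retained in cells so higher fluorescence means more efflux inhibition; 0 = negative control wells and 1 = enniatin B 25 µM full block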). To be noted: S. cerevisiae pump-expressing triplex, Nile Red efflux flow cytometry; at 10 µM; stronger effect = higher value; the pumps come from Candida albicans.
Test [15] addresses ATP-binding cassette sub-family B member 6 (Homo sapiens) (UniProt Q9NP58). Briefly: ABCB6 transporter inhibitors, pilot screen, K562-ABCB6 cells, flow cytometry, validation set (AID 588550).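 Further: 0% = DMSO wells and 100% = benzethonium chloride 70 µM positive control.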 Conditions: K562-ABCB6 porphyrin accumulation, 1 h, at 10 µM, stronger effect = higher value.
Test [16] is described as follows: promoters of myeloid differentiation in arrested cells, primary screen, cell-based, GFP/MAC1 double positive, flow cytometry, validation set (AID 588685;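 active means differentiation response of at least 50%, scaled between solvent and reference control, from cells with both markers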;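 further: compound exposure lasts four days before antibody staining and flow analysis; 0% = DMSO wells and 100% = 5 µM fulvestrant positive control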). Conditions: ER-HoxA9 marrow cells, stronger effect = higher value, normalized: vehicle 0, fulvestrant 100.

Sequence of AP-2 complex subunit beta (Homo sapiens) (P63010 whole entry, looked up, the tested form may be a part, one chain of several): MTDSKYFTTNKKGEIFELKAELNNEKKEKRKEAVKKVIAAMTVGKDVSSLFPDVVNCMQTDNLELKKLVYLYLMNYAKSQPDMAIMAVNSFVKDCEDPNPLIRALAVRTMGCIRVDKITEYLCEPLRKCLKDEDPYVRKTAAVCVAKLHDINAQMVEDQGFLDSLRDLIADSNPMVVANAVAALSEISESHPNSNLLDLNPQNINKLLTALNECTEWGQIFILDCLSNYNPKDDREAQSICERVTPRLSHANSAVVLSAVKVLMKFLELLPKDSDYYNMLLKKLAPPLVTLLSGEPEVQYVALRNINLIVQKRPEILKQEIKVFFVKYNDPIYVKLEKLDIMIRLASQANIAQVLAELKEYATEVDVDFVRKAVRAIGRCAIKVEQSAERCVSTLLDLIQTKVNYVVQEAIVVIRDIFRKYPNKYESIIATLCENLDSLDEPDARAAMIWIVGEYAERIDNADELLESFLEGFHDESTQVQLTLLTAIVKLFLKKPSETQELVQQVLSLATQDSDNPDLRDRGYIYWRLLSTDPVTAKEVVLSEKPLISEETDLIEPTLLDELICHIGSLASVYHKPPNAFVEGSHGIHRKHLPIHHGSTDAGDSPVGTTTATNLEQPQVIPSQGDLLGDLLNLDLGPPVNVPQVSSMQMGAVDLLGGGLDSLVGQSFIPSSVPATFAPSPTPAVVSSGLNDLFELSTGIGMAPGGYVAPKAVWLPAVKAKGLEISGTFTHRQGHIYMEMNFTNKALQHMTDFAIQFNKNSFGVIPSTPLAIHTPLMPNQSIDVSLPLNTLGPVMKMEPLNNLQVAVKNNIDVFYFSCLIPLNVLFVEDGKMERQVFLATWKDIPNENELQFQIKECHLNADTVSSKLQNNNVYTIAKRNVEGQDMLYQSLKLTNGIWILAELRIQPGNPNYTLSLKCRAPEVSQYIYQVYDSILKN
Sequence of Beta-2 adrenergic receptor (Homo sapiens) (P07550 whole entry, looked up): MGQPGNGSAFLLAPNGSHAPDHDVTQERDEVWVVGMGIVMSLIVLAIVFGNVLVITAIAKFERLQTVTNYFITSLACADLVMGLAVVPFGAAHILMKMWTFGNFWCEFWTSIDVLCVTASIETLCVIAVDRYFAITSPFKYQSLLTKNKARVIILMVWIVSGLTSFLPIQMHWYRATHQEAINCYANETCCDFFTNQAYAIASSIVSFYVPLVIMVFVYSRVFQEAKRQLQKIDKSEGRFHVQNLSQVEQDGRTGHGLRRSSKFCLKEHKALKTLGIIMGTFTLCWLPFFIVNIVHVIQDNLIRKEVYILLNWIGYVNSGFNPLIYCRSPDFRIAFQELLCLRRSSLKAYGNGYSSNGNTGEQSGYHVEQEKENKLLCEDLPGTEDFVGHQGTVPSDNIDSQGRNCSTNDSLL
Sequence of Beta-adrenergic receptor kinase 1 (Homo sapiens) (P25098 whole entry, looked up): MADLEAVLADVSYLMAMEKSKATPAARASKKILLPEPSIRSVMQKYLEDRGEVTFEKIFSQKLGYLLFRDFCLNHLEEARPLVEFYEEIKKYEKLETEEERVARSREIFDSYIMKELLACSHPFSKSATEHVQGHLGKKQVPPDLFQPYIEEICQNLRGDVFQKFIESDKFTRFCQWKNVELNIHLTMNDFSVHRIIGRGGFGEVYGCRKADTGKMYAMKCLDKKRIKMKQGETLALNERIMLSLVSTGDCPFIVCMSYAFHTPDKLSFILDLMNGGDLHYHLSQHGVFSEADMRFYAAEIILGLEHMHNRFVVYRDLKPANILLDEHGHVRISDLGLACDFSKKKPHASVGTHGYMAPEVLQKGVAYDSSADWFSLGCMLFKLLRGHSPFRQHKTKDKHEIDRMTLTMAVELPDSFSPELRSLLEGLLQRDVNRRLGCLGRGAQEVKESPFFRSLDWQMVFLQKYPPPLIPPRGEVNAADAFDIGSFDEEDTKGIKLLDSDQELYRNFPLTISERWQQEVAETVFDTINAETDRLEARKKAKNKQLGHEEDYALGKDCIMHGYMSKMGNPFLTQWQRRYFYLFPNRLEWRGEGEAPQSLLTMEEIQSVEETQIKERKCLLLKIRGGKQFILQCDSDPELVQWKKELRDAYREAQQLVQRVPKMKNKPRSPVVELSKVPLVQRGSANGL
Sequence of Integrin beta-1 (Homo sapiens) + Integrin alpha-4 (Homo sapiens) (P05556 whole entry, looked up): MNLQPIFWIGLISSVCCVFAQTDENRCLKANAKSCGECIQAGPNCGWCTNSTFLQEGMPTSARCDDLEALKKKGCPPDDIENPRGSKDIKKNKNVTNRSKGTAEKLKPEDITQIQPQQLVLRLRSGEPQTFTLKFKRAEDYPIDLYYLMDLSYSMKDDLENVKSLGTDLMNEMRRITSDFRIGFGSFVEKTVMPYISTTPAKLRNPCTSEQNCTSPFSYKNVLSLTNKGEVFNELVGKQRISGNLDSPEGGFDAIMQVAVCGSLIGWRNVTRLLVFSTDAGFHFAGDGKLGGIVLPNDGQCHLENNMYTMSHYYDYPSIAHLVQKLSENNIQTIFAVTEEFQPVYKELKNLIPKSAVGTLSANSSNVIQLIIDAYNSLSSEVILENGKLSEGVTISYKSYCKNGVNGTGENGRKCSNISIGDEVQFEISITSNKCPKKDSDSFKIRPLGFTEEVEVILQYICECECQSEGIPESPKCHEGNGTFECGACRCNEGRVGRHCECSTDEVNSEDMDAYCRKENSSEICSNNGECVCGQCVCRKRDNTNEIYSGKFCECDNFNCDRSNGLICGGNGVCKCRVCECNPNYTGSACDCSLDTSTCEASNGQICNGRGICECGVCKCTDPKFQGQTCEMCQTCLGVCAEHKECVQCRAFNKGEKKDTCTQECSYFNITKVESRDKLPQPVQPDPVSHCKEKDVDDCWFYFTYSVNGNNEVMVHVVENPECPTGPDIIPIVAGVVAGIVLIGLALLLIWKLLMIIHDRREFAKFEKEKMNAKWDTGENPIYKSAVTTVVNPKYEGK
Sequence of Integrin beta-1 (Homo sapiens) + Integrin alpha-4 (Homo sapiens) (P13612 whole entry, looked up): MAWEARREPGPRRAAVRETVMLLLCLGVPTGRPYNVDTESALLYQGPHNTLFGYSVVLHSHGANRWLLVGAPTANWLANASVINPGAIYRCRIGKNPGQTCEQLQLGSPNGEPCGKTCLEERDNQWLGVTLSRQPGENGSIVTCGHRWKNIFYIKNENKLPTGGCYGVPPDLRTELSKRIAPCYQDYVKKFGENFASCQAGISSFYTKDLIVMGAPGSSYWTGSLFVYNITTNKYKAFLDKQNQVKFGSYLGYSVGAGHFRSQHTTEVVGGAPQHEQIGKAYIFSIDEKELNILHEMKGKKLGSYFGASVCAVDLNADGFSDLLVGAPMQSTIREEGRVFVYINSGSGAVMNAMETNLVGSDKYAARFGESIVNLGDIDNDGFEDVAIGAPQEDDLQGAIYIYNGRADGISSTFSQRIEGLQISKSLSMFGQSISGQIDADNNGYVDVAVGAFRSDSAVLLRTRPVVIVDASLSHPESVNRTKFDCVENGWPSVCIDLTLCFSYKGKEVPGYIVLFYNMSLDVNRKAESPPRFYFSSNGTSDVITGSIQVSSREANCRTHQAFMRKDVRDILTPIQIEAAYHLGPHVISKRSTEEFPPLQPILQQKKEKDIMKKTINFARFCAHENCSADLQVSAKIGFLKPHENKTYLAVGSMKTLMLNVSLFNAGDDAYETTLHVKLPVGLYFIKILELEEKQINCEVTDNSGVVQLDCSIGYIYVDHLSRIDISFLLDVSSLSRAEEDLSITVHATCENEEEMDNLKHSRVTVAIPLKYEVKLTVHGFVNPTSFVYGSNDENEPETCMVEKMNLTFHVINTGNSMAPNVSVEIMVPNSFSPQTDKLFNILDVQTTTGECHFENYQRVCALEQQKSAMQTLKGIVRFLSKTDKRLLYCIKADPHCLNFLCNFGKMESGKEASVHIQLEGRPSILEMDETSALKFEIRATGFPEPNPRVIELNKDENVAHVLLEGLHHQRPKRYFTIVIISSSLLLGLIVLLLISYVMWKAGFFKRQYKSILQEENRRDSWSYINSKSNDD
Sequence of ATP-binding cassette sub-family B member 6 (Homo sapiens) (Q9NP58 whole entry, looked up): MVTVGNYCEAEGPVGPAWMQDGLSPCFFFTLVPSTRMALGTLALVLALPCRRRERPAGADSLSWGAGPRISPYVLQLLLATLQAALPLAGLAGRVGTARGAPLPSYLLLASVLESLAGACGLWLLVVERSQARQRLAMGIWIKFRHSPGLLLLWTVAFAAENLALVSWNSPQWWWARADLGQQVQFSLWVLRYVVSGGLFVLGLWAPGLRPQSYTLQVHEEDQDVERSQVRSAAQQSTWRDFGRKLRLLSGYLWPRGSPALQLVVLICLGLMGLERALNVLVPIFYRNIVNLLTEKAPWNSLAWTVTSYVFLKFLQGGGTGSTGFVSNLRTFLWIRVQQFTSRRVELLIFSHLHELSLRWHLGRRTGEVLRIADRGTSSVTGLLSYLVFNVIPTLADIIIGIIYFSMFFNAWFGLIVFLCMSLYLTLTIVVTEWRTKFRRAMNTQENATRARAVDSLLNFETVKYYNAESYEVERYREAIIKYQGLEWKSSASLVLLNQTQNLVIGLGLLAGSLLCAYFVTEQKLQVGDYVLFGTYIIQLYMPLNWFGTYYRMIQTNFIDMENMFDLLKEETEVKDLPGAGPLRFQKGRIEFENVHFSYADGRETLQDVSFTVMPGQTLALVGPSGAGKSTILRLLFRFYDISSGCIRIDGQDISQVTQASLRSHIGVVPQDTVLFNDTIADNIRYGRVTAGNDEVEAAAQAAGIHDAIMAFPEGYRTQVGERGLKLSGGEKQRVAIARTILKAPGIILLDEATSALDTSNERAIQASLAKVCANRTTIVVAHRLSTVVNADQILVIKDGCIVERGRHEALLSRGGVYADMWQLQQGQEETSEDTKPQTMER

The inhibition is the relative decrease from the control value, in per cent. On to `Cc1ccc(S(=O)(=O)NC(=O)NN2CCCCCC2)cc1`, for which, in test [1], the percent of DMSO control GFP is 102% (inactive). Also, the GFP response vs DMSO in test [2] was 110% (inactive); in test [4] it was 96.6% (inactive). Besides, in test [3], the percent response of DMSO control is 100% (inactive). In test [5], the GFP response, % of DMSO was 97.5% (inactive). Also, the double positive events in test [6] was determined as 61.4%. For the same compound, the vesicle binding response in [6] was 226% (inactive). For the same compound, the figures for the inhibition in [7], in [11] and in test [15] were 29.6% (inactive), 3.4% (inactive) and -2% (inactive), respectively. The superoxide response (% of plate) in test [8] was 92.2% (inactive). In addition, the aptamer binding inhibition in test [9] was 4% (inactive). Also, the results for the response in [10] and in test [12] were -9.17% (inactive) and -0.51% (inactive), respectively. In [13], the binding (% of control) is 99.7% (inactive). In addition, in [14], the efflux inhibition (fraction of control) was -0.04 (inactive). In addition, in [16], the differentiation response was 14.9% (inactive).

Take `COc1cccc(-n2c(C)c3c(OC)cccc(=O)c3c2C)c1`: in test [1], the percent of DMSO control GFP is 89.8% (inactive). Further, the figures for the GFP response vs DMSO in test [2] and in test [4] were 140% (active) and 85.8% (inactive), respectively. The percent response of DMSO control in [3] was 106% (inactive). Further, in [5], the GFP response, % of DMSO is 92.4% (inactive). Further, the double positive events in [6] amounted to 49.9%. Moreover, the vesicle binding response in [6] was 53.8% (active). The results for the inhibition in [7], in test [11] and in [15] were -33.3% (inactive), 41% (inactive) and 0% (inactive), respectively. In addition, the superoxide response (% of plate) in [8] was 109% (inactive). Further, the aptamer binding inhibition in [9] was 5% (inactive). Further, the response is -3.28% (inactive) in test [10] and -5.84% (inactive) in test [12]. In addition, the binding (% of control) in test [13] is 103% (inactive). Also, in [14], the efflux inhibition (fraction of control) is 0.12 (inactive). In addition, in [16], the differentiation response was -4.91% (inactive).

Regarding `CC(C)CN(C)Cc1c(C(=O)N2CCc3ccccc3C2)nc2ccc(Cl)cn12`, in test [1], the percent of DMSO control GFP is 105% (inactive). Besides, the GFP response vs DMSO in test [2] is 103% (inactive); in test [4] it was 98% (inactive). In addition, the percent response of DMSO control in test [3] was 107% (inactive). Besides, in test [5], the GFP response, % of DMSO is 105% (inactive). Further, the double positive events in test [6] was found to be 62.4%. For the same compound, the vesicle binding response in [6] was 147% (inactive). Also, the results for the inhibition in test [7], in test [11] and in [15] were 8.29% (inactive), 20.6% (inactive) and 11% (inactive), respectively. Moreover, the superoxide response (% of plate) in test [8] is 99.2% (inactive). Also, in test [9], the aptamer binding inhibition is 0% (inactive). In addition, the values for the response in [10] and in test [12] were -16.8% (inactive) and -4% (inactive), respectively. In addition, the binding (% of control) in [13] was 104% (inactive). The efflux inhibition (fraction of control) in [14] was 0.22 (inactive). Moreover, the differentiation response in [16] was -13.3% (inactive).

`Cc1ccc(S(=O)(=O)NC(C(=O)Oc2ccc3c(C(F)(F)F)cc(=O)oc3c2)c2ccccc2)cc1` (stereo not given): the percent of DMSO control GFP in [1] is 98.1% (inactive). Moreover, the GFP response vs DMSO in [2] was 102% (inactive); in test [4], 115% (inactive). Further, the percent response of DMSO control in test [3] is 100% (inactive). Further, in test [5], the GFP response, % of DMSO is 107% (inactive). The compound further showed a double positive events in test [6] of 62.2%. The vesicle binding response in [6] is 183% (inactive). Also, the inhibition in test [7] is -6.23% (inactive); in test [11], 59.2% (active); in [15], -3% (inactive). Moreover, the superoxide response (% of plate) in [8] is 106% (inactive). The aptamer binding inhibition in test [9] was -1% (inactive). In addition, the response was 5.6% (inactive) in test [10] and -16.5% (inactive) in [12]. The binding (% of control) in [13] was 92.6% (inactive). In addition, in [14], the efflux inhibition (fraction of control) was 0.12 (inactive). Moreover, the differentiation response in test [16] was 0.92% (inactive).

Consider `Cc1ccccc1C(=O)Oc1ccc(Sc2ccc(O)cc2)cc1`, for which, in test [1], the percent of DMSO control GFP was 103% (inactive). Also, the GFP response vs DMSO in test [2] is 99.3% (inactive); in test [4] it was 113% (inactive). Also, in test [3], the percent response of DMSO control was 100% (inactive). The GFP response, % of DMSO in [5] is 100% (inactive). This compound showed a double positive events in test [6] of 62.4%. For the same compound, the vesicle binding response in test [6] was 255% (inactive). The inhibition was 0.58% (inactive) in test [7], -5.67% (inactive) in [11] and -7% (inactive) in test [15]. Further, the superoxide response (% of plate) in [8] was 94.1% (inactive). For the same compound, the aptamer binding inhibition in test [9] is 0% (inactive). In addition, the response was -4.72% (inactive) in [10] and 1.54% (inactive) in test [12]. In addition, in [13], the binding (% of control) was 97.6% (inactive). The efflux inhibition (fraction of control) in test [14] was 0.02 (inactive). Moreover, the differentiation response in [16] is -1.71% (inactive).
